A selection: hits, their analogues and other compounds. The true share with any hit is near 11%.
JMJD2A Tudor = qHTS Assay for Inhibitors of JMJD2A-Tudor Domain. Potency, µM (highest dose often 114 µM), for the others: at the highest dose activity change, negative = inhibition, most hits filed as inhibitors. AlphaScreen JMJD2A-Tudor / H3K4me3 peptide binding. Lysine-specific demethylase 4A (Homo sapiens), O75164. actives 4.4% (n = 390,000). AID 504339, 2011; also: % is scaled to controls: 0 for no effect and ±100 for the full control effect; nearly all actives have a fitted effect of over 50% in size
G9a inh = qHTS Assay for Inhibitors of Histone Lysine Methyltransferase G9a; Histone-lysine N-methyltransferase EHMT2 (Homo sapiens), Q96KQ7; G9a H3K9 monomethylation, AlphaScreen, 2 h; Potency, µM (doses to about 102 µM), inactives show top-dose activity, negative = inhibition, hits mostly inhibitors; actives 8.8% (n = 350,000); AID 504332, 2011; also: % is scaled to controls: 0 for no effect and ±100 for the full control effect; nearly all actives have a fitted effect of over 75% in size
Target sequence (Q96KQ7 913-1193 limits assumed): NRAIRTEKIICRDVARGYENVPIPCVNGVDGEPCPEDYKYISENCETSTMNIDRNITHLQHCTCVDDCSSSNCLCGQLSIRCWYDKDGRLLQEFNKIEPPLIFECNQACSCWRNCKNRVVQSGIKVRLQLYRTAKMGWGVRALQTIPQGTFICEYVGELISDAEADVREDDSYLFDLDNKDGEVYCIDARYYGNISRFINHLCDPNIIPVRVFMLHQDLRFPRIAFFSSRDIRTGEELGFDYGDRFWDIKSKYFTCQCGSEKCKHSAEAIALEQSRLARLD
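Methyltransferase reactions run at room temperature for 2 h (20 nM enzyme, 500 nM biotin-H3K9 peptide, 20 uM SAM) after a 15 min compound preincubation; product detected by AlphaScreen beads and anti-H3K9me1 antibody.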
L3MBTL1 block = qHTS Assay for the Inhibitors of L3MBTL1; Lethal(3)malignant brain tumor-like protein 1 (Homo sapiens), Q9Y468; AlphaScreen L3MBTL1–H3K9me1 peptide binding; Potency, µM (doses to about 57.1 µM), for the others: at the highest dose activity, negative = inhibition, most hits filed as inhibitors; actives 0.66% (n = 230,000); also: % is scaled to controls: 0 for no effect and ±100 for the full control effect; nearly all actives have a fitted effect of over 60% in size
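L3MBTL1 (50 nM) pre-complexed 30 min with biotinylated H3(1-15)K9me1 peptide (75 nM), then compounds added for 30 min at room temperature; AlphaScreen streptavidin donor/nickel chelate acceptor beads (10 ug/mL final) read after 30 min dark incubation.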
BAZ2B block = qHTS Assay for Inhibitors of BAZ2B | Potency, µM (titrated, usually from 114 µM), without a hit: top-dose activity change, negative = inhibition, hits mostly inhibitors | AlphaScreen BAZ2B-H3K14Ac peptide displacement | actives 4.4% (n = 360,000) | AID 504333, 2011 | Bromodomain adjacent to zinc finger domain protein 2B (Homo sapiens), Q9UIF8; also: % is scaled to controls: 0 for no effect and ±100 for the full control effect; nearly all actives have a fitted effect of over 60% in size
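Multi-concentration screen (max 110 uM) measuring displacement of acetylated histone H3 peptide from BAZ2B by AlphaScreen, using 50 nM protein, 50 nM peptide and 10 ug/mL streptavidin donor plus Ni-chelate acceptor beads.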
HP1b chromo inh = HTS for Inhibitors of HP1-beta Chromodomain Interactions with Methylated Histone Tails; actives 0.56% (n = 390,000); AlphaScreen HP1-beta / biotin-H3K9me3 peptide binding; Potency, µM (doses to about 114 µM), for the others: top-dose activity change, negative = inhibition, hits mostly inhibitors; also: nearly all actives have a fitted effect of over 70% in size
Target sequence (P83916 whole entry, looked up): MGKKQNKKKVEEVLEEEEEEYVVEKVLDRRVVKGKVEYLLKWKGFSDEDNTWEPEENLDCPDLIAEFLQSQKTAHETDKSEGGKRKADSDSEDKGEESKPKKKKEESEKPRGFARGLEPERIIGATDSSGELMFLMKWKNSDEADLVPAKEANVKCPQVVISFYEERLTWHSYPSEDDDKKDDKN
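Compound inhibition of the preformed complex between 50 nM HP1-beta and 50 nM biotinylated H3K9me3 peptide was read by AlphaScreen. Buffer was PBS pH 7.4 with 0.01% Tween-20. Incubations ran 30 min at room temperature, with 10 ug/mL donor/acceptor beads.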
* hit, by the source's call; ? = inconclusive; . = no result given; [ ] = dose if it differs, or a comment. Calls follow the shape of the dose curve; as a rule, active = well fitted inhibition curve with a large enough effect; inconclusive = small, poorly fitted or top-dose-only effect; inactive = no such curve, though single readings can be large or run the other way. Potency is read from the fitted curve at half-maximal effect.

SMILES	JMJD2A Tudor	G9a inh	L3MBTL1 block	BAZ2B block	HP1b chromo inh
Cc1ccc(-c2cc(C(=O)N3CC(C)OC(C)C3)c3ccccc3n2)o1 (stereo unspecified)	-9%	10µM*	-1%	7%	38%
COc1ccc(NCc2nc3ccccc3n2CCOc2ccc(C)cc2)cc1	11µM*	14µM*	?	10µM*	40µM*
CCOC(=O)c1ccc(NC(=O)C(CC)Sc2nc3ncccc3[nH]2)cc1 (stereo unspecified)	-13%	?	.	-4%	30%
O=C(CCCn1ccc2cc(S(=O)(=O)N3CCCC3)ccc21)NCc1ccc(Cl)cc1	-17%	-5%[59 µM]	.	-18%	-3%
Cc1ccc(-c2c(C)n3c4c(=O)n(C)c(=O)n(C)c4nc3n2CCCO)cc1	-33%	?	.	?	7%
COc1ccc(/C=N/Nc2nnc(C)n2N)cc1OC(C)=O	-11%	45µM*	.	-25%	23%
N#Cc1ccc(-c2csc(NC3=NCCCCC3)n2)cc1	-15%	-7%[59 µM]	-3%	-3%	51%
c1ccc(NNC2=NCCS2)cc1	4µM*	50µM*	.	-14%	?
C=CCc1ccc(OCCn2cncn2)c(OC)c1	6%	-16%	9%	10%	34%
CCCCOc1ccc(S(=O)(=O)NCc2csc(-c3ccc(OC)cc3)n2)cc1	-7%	7%[59 µM]	.	5%	55%
C(=N\N(c1ccccc1)c1ccccc1)/c1ccc2c(c1)OCO2	-4%	31%	-3%	-1%	22%
Cc1ccc(S(=O)(=O)N2CC=C(C(=O)NCc3ccccc3)CC2)cc1	-4%	40µM*	-3%	0%	43%
COc1ccc(C(=O)Oc2cccc3cccnc23)cc1[N+](=O)[O-]	?	2%	?	14µM*	18%
COCCN1C(=O)C(=O)/C(=C(/O)c2ccc3c(c2)OCCO3)C1c1ccc(C(=O)OC)cc1 (stereo unspecified)	45µM*	?	2%	?	-8%
Cc1cccc(-c2nc(SCC(=O)Nc3cccc(C(F)(F)F)c3)n3[nH]c(=O)cc3n2)c1	50µM*	11%[59 µM]	.	50µM*	?
O=C(CS(=O)(=O)Cc1ccccc1)Nc1nc2c(s1)CCCC2	-13%[11.4 µM]	-32%[12.7 µM]	.	-29%	33%
Cc1noc(C)c1C(=O)N1CCC2(CC1)CN(Cc1cc(C(F)(F)F)cc(C(F)(F)F)c1)C2	.	0%[12.7 µM]	.	.	.
CCOCCCN(Cc1cc2cc(C)cc(C)c2[nH]c1=O)C(=O)N(CC)CC	9%	-7%[59 µM]	4%	6%	15%
Cc1ccc(/C=N/NS(=O)(=O)c2ccc([N+](=O)[O-])cc2)o1	-10%[57.1 µM]	13%[59 µM]	8%	-10%	50%
N#Cc1c(SCc2ccccc2)sc(C(=O)c2ccccc2)c1N	-4%	11µM*	.	-1%	32%
Cc1ccc(NC(=O)c2ccco2)c(NC(=O)c2ccccc2C)c1	50µM*	16%	.	-2%	32%
Cc1cccc(Cc2c(C)nc3nc(SCc4ccccc4C)nn3c2C)c1	-13%	25%[59 µM]	.	10%	8%
Cc1cccc(-n2c3nc(=O)[nH]c(=O)c-3cc3cc([N+](=O)[O-])ccc32)c1	-29%	50µM*	4%	1%	5%
O=C(C1=C(O)C(=O)N(CC2CCCO2)C1c1ccccc1)c1ccco1 (stereo unspecified)	-16%	45µM*	.	-2%	-13%
Cn1c(=O)c2c(-c3ccccc3)n(Cc3ccccn3)cc2n(C)c1=O	-29%	?	.	50µM*	48%
SMILES	JMJD2A Tudor	G9a inh	L3MBTL1 block	BAZ2B block	HP1b chromo inh
O=C(NC(=S)Nc1cc(S(=O)(=O)N2CCOCC2)ccc1O)c1ccco1	-23%	10µM*	6%	-31%	?
COC(=O)c1ccccc1NC(=O)c1noc2c1CSc1ccccc1-2	25%	?	.	40%	80%
O=C(O)Cc1cccc(=O)c(O)c1C(=O)O	1.1µM*	.	.	.	40µM*
CCCSc1nc2c([nH]1)c(=O)n(C)c(=S)n2C	-19%	.	.	.	27%
O=C(NCCc1ccccc1)C1CCC(CNS(=O)(=O)c2cccs2)CC1 (stereo unspecified)	-13%	-3%	.	-32%	-14%
Cc1nc2ccc(NC(=O)N3CCOCC3)cc2nc1C	-23%	0%	-1%	-11%	14%
Cc1ccc(F)cc1NC(=O)CSc1nc(-c2cccs2)cc(C(F)(F)F)n1	7%	-6%[59 µM]	.	4%	41%
COc1ccc(CNC(=O)Cc2c(C(=O)O)c(C)cn2C)cc1	-8%	5%[59 µM]	.	-17%	25%
Cc1ccc(S(=O)(=O)N2CCOCC2)cc1C(=O)Nc1nc(-c2ccccn2)cs1	40µM*	.	?	.	?
O=c1/c(=C/c2ccccc2)sc2nnc(-c3cccs3)n12	-2%	.	10%	0%	-1%
CCC1CCCCN1C(=S)NC(=O)c1cc(S(=O)(=O)N2CCOCC2)ccc1C (stereo unspecified)	-2%	45µM*	-6%	-26%	32%
CCOC(=O)c1cnc(-c2ccccc2O)nc1Cl	18µM*	45µM*	.	?	17%
COc1ccc(-n2c(SC)nc3sc4c(c3c2=O)CCN(C)C4)cc1	-24%	?	.	-30%	25%
O=C(NC(c1ccccc1)c1cc(Cl)c2cccnc2c1O)c1cccnc1 (stereo unspecified)	.	-24%[59 µM]	8%	1%	.
COc1ccc(CC(=O)Oc2ccc(Br)cc2F)cc1S(=O)(=O)N1CCOCC1	-12%	50µM*	2%	7%	2%
COc1ccc(OC)c(CNS(=O)(=O)c2ccc3[nH]c4c(c3c2)CCCCC4)c1	35µM*	13µM*	.	?	?
CC(Oc1ccccc1Cl)C(=O)Nc1ccc(S(=O)(=O)N2CCN(C)CC2)cc1 (stereo unspecified)	50µM*	.	.	.	-16%[57 µM]
Cc1cc(-c2ccccc2)c2c(=O)n(-c3ccccc3)[nH]c2n1	-34%	11µM*	?	?	5%
Cc1cccc(C(=O)Nc2cc3c(cc2N2CCCCC2)n(C)c(=O)c(=O)n3C)c1	2%	4%[59 µM]	.	0%	30%
O=C(Cn1ccc2cc(S(=O)(=O)N3CCCCC3)ccc21)NCCc1ccccc1Cl	-23%	7%[59 µM]	.	-20%	15%

Screening data: PubChem BioAssay, National Center for Advancing Translational Sciences (NCATS)
